An excerpt weighted towards active compounds, which were near 1.2% of everything screened.
ABHD5 PLIN5 PPI = ABHD5-PLIN5 protein interaction inhibition; AID 602281; inhibition, % at 4 µM; 360,000 tested, 0.78% active; Split G. princeps luciferase complementation, luminescence, 4 h; Q00G26+Q8WTS1;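 active = inhibition above the mean inhibition across every tested compound plus 3 SD, cut at about 22% in these data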;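 also: 0% = DMSO only wells and the 100% control is not disclosed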
TLR4-MyD88 BLA = blocks binding of human TLR4 to MyD88. 200,000 tested, 0.18% active. AID 861. inhibition, % at 8.4 µM. HeLa CL3-4 TLR4/MyD88 BLA complementation, FRET ratio. O00206+Q99836; in the data active = inhibition above about 25%;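 also: 0% = vehicle and 100% = reference inhibitor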
Target sequence (O00206 whole entry, looked up): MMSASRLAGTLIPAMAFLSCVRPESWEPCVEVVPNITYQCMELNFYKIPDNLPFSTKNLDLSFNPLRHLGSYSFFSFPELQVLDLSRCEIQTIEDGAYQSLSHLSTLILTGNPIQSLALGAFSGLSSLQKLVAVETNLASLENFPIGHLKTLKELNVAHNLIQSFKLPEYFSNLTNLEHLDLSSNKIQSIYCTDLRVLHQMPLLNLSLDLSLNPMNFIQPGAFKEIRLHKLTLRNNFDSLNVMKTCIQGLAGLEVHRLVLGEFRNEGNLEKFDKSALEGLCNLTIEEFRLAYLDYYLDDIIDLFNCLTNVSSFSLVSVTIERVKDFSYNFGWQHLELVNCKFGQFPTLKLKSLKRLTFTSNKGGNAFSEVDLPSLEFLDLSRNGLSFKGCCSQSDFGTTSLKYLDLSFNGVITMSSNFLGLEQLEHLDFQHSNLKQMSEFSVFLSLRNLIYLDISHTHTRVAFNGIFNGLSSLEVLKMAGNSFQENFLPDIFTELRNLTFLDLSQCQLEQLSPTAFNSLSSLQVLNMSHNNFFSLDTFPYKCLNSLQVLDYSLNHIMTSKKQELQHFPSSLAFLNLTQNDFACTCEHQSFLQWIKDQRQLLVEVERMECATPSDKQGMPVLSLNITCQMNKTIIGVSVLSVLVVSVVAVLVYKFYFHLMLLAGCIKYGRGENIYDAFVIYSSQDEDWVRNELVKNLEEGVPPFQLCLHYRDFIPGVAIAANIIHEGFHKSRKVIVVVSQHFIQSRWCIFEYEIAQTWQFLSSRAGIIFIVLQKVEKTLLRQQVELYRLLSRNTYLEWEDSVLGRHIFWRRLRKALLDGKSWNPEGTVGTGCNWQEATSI
Target sequence (Q99836 whole entry, looked up): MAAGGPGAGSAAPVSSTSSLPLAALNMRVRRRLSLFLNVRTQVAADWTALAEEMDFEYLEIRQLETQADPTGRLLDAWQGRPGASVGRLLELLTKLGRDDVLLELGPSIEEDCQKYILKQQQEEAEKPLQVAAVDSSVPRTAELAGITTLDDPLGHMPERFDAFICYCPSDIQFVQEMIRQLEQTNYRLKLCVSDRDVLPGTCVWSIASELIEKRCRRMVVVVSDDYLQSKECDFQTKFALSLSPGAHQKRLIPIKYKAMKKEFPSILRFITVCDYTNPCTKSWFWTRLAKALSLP
NOD2 RIPK2 PPI = inhibitors of human NOD2-RIPK2 interaction | O43353 | CHO BLA complementation NOD2-RIPK2, CCF4 ratio | inhibition, % at 4.98 µM | 360,000 tested, 0.38% active | AID 624267; in the data active = inhibition above about 21%;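 also: 0% = vehicle only and 100% = reference blocker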
TLR9-MyD88 block = TLR9-MyD88 interaction inhibition. CHO BLA complementation TLR9-MyD88, CCF4 FRET ratio. Q9NR96+Q99836. 340,000 tested, 0.21% active. inhibition, % at 4.98 µM;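 active = inhibition above the mean over all tested compounds plus 3 SD, cut at about 21% in these data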;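 also: 0% = DMSO only wells and 100% = clavulanate BLA inhibitor control wells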
TLR9-MyD88 cf = TLR9-MyD88 interaction inhibition, confirmation | shares compounds with TLR9-MyD88 block | CHO TLR9/MyD88 BLA complementation, CCF4 FRET ratio | inhibition, % at 4.98 µM | 680 tested, 51% active;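 active = mean inhibition across three repeats above about 21% taken from the earlier screen, limit read from the data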;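 also: blue over green emission ratio reports constitutive TLR9 MyD88 association via BLA complementation; 0% = DMSO vehicle wells and 100% = clavulanate BLA inhibitor wells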
BLA counter-1 = beta-lactamase reporter inhibition, counter-screen artifact | inhibition, % at 4.98 µM | shares compounds with TLR9-MyD88 block | 680 tested, 7% active | CHO-BLA cells, CCF4 FRET ratio, BLA reporter | AID 540251;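 active = mean inhibition above a 50% cutoff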;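 also: counterscreen of TLR9-MyD88 hits on CMV-driven BLA in CHO-K1 cells; 0% = DMSO alone and 100% = clavulanate blocking BLA; higher means less blue over green ratio so more BLA blockade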
TLR9 CHO cytotox = CHO cell toxicity counter-screen for TLR9-MyD88 inhibitors. shares compounds with TLR9-MyD88 block. TLR9-MyD88 CHO cells cytotoxicity, luminescence. inhibition, % at 4.98 µM. 680 tested, 39% active. AID 588336; in the data active = inhibition above about 11%
NOD2-RIPK2 conf = NOD2-RIPK2 interaction inhibition confirmed | AID 624370 | 1,200 tested, 70% active | inhibition, % at 4.98 µM | CHO cells, NOD2-RIPK2 BLA complementation, CCF4 FRET | shares compounds with NOD2 RIPK2 PPI;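 active = mean inhibition across replicates above a set limit taken from the earlier primary screen, cut at about 21% in these data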;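 also: 0% = DMSO-only wells and the high end = clavulanate BLA-blocked wells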
BLA counter-2 = hits BLA reporter in NOD2-RIPK2 inhibitor counterscreen; shares compounds with NOD2 RIPK2 PPI; CHO BLA reporter, CCF4 FRET ratio; inhibition, % at 4.98 µM; 1,200 tested, 57% active; AID 624371;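 active = mean inhibition above the low-control mean inhibition plus three low-control SD, cut at about 11% in these data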;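 also: 0% = DMSO only wells and 100% = clavulanate high control wells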
* marks the source's active call; other numbers are inactive results.

`CN(C)c1ccc(/C=C2\Oc3ccc(C#Cc4cccc(N)c4)cc3C2=O)cc1` gave ABHD5 PLIN5 PPI 2.1, NOD2 RIPK2 PPI 49.4*, TLR9-MyD88 block 45.0*, TLR9-MyD88 cf 53.3*, BLA counter-1 60.0*, TLR9 CHO cytotox 3.6, NOD2-RIPK2 conf 70.6* and BLA counter-2 78.5*.
CCC(c1nnnn1-c1ccc2c(c1)OCCO2)N1CCN(C(C)=O)CC1 (stereo not drawn) was read as ABHD5 PLIN5 PPI -0.5 and NOD2 RIPK2 PPI 5.2.
`O=S1(=O)Nc2c(ccc3cccnc23)-c2ccccc21` gave ABHD5 PLIN5 PPI -2.6, TLR4-MyD88 BLA 6.9, NOD2 RIPK2 PPI 24.9*, TLR9-MyD88 block 20.9*, TLR9-MyD88 cf 32.6*, BLA counter-1 16.8 and TLR9 CHO cytotox 98.7*.
O=C1/C(=C/c2cccc(F)c2)Oc2cc(O)ccc21 was read as ABHD5 PLIN5 PPI 5.6, NOD2 RIPK2 PPI 31.8*, TLR9-MyD88 block 25.5*, TLR9-MyD88 cf 9.8, BLA counter-1 15.2, TLR9 CHO cytotox 2.2, NOD2-RIPK2 conf 43.6* and BLA counter-2 42.0*.
O=C(CCC(=O)NNC(=O)c1ccc(Cl)cc1Cl)NCc1ccccc1 was read as ABHD5 PLIN5 PPI -1.2, NOD2 RIPK2 PPI 4.6 and TLR9-MyD88 block -2.9.
O=[N+]([O-])c1cnc(Sc2ccncn2)s1 was read as ABHD5 PLIN5 PPI 17.5, NOD2 RIPK2 PPI 80.1*, TLR9-MyD88 block 31.1*, TLR9-MyD88 cf 46.4*, BLA counter-1 0.5 and TLR9 CHO cytotox 98.9*.
`O=c1c(O)c(-c2cccs2)oc2ccccc12` gave ABHD5 PLIN5 PPI -7.9, TLR4-MyD88 BLA 18.9, NOD2 RIPK2 PPI 29.5*, TLR9-MyD88 block 20.9*, TLR9-MyD88 cf 17.7, BLA counter-1 18.9, TLR9 CHO cytotox 4.2, NOD2-RIPK2 conf 41.0* and BLA counter-2 38.4*.
`CCN1CCN(Cc2c(O)ccc3c2O/C(=C\c2ccccc2)C3=O)CC1` gave ABHD5 PLIN5 PPI 4.6, TLR4-MyD88 BLA 8.2, NOD2 RIPK2 PPI 26.8*, TLR9-MyD88 block 21.0*, TLR9-MyD88 cf 15.1, BLA counter-1 12.5, TLR9 CHO cytotox 0.5, NOD2-RIPK2 conf 24.5* and BLA counter-2 27.9*.
`Cc1cc(C(=O)CCC(=O)N(C)CC2COc3ccccc3O2)c(C)s1` (stereo not drawn) gave ABHD5 PLIN5 PPI 6.2, NOD2 RIPK2 PPI -0.2 and TLR9-MyD88 block -5.6.
Screening O=C(NCC(=O)N1CCCC1)c1ccc(Cl)cc1 returned ABHD5 PLIN5 PPI -7.2, NOD2 RIPK2 PPI -0.4 and TLR9-MyD88 block -1.4.
Screening CCC(C)NCCOCCOc1ccc(Cl)c(C)c1C (stereo not drawn) returned ABHD5 PLIN5 PPI 18.8, TLR4-MyD88 BLA -14.7, NOD2 RIPK2 PPI -21.2 and TLR9-MyD88 block 5.1.
Screening COc1cc(OC)c(C(=O)NCCCn2ccnc2)cc1OC returned ABHD5 PLIN5 PPI 0.5, TLR4-MyD88 BLA 2.2, NOD2 RIPK2 PPI -3.0 and TLR9-MyD88 block -2.9.
For c1cn2c(NC3CCCCC3)c(-c3ccc(SC4CCCCC4)cc3)nc2cn1 the results were ABHD5 PLIN5 PPI -7.7, NOD2 RIPK2 PPI 2.7 and TLR9-MyD88 block 0.9.
For Nc1cccc2c1C(=O)N(C(=O)c1ccc(Cl)c(S(=O)(=O)N3CCCCCC3)c1)C2=O the results were ABHD5 PLIN5 PPI -5.6, TLR4-MyD88 BLA 19.3, NOD2 RIPK2 PPI 16.6, TLR9-MyD88 block 27.7*, TLR9-MyD88 cf 7.6, BLA counter-1 12.6 and TLR9 CHO cytotox 1.8.
`CCN1CCN(C(=S)c2ccc([N+](=O)[O-])cc2)CC1` gave ABHD5 PLIN5 PPI -14.1, TLR4-MyD88 BLA -4.0, NOD2 RIPK2 PPI -6.0 and TLR9-MyD88 block 6.3.
Screening O=C(CN1CCN(S(=O)(=O)c2cc(C(F)(F)F)ccc2Cl)CC1)N1CCc2ccccc2C1 returned ABHD5 PLIN5 PPI 8.1, NOD2 RIPK2 PPI 3.7 and TLR9-MyD88 block 0.8.
Screening Nc1nnnn1/N=C/c1cc(Cl)ccc1O returned ABHD5 PLIN5 PPI -0.5, NOD2 RIPK2 PPI 19.7, TLR9-MyD88 block 27.6*, TLR9-MyD88 cf 9.9, BLA counter-1 11.0 and TLR9 CHO cytotox -0.3.
Screening CN(CC(=O)Nc1ccccc1C(F)(F)F)Cc1c(O)ccc2ccccc12 returned ABHD5 PLIN5 PPI 10.2, NOD2 RIPK2 PPI -5.1 and TLR9-MyD88 block -8.0.
`Cc1ccc(C(=O)C=CC=Cc2ccccc2)cc1` gave ABHD5 PLIN5 PPI 8.6, NOD2 RIPK2 PPI -17.3 and TLR9-MyD88 block -2.2.
Screening Cc1ccc(C(=O)O)cc1N1C(=O)c2cccc3c([N+](=O)[O-])ccc(c23)C1=O returned ABHD5 PLIN5 PPI 5.7, NOD2 RIPK2 PPI 56.2*, TLR9-MyD88 block 29.0*, TLR9-MyD88 cf 25.6*, BLA counter-1 22.0, TLR9 CHO cytotox -2.8, NOD2-RIPK2 conf 45.2* and BLA counter-2 38.6*.
Screening Cc1nc(C)c(C(=O)N/N=C/c2ccco2)s1 returned ABHD5 PLIN5 PPI -2.6, TLR4-MyD88 BLA 12.3, NOD2 RIPK2 PPI -7.0 and TLR9-MyD88 block -8.6.
`COc1ccccc1/C=C/C=C1\Oc2c(ccc(O)c2CN2CCN(CCO)CC2)C1=O` gave ABHD5 PLIN5 PPI 20.7, TLR4-MyD88 BLA 11.7, NOD2 RIPK2 PPI 15.5 and TLR9-MyD88 block 12.2.
For CCCc1cc(C(=O)Nc2cccc(-c3nn[nH]n3)c2)sc1C the results were ABHD5 PLIN5 PPI -9.6, NOD2 RIPK2 PPI -7.3 and TLR9-MyD88 block -3.3.
`COc1cc(/C=C/C(=O)OCC(=O)Nc2ccc3[nH]c(=O)[nH]c3c2)ccc1OC(F)F` gave ABHD5 PLIN5 PPI -3.2, NOD2 RIPK2 PPI -9.9, TLR9-MyD88 block 22.7*, TLR9-MyD88 cf 6.8, BLA counter-1 2.6 and TLR9 CHO cytotox 7.1.
For CN(c1ccccc1)c1ccc(/C=C/[N+](=O)[O-])cc1 the results were ABHD5 PLIN5 PPI 87.9*, TLR4-MyD88 BLA 9.7, NOD2 RIPK2 PPI 74.7*, TLR9-MyD88 block 25.8*, TLR9-MyD88 cf 27.8*, BLA counter-1 10.5, TLR9 CHO cytotox 81.2*, NOD2-RIPK2 conf 88.6* and BLA counter-2 28.7*.

High-throughput results deposited in PubChem by The Scripps Research Institute Molecular Screening Center.
